An excerpt weighted towards active compounds, which were near 2.8% of everything screened.
IP6K1 inhibitor: inhibitors of human IP6K1 | Q92551 | activity change, % (series mostly up to about 58 µM) | 140,000 compounds, 0.81% hits | IP6K1 kinase, ADP-Glo luminescence, 2 h; stronger effect = lower value; in the data active = activity change below about -25%
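ADP-Glo luminescence measures ADP made by human IP6K1 during a 2 h RT reaction with ATP/IP6 (mix at 1.3 mM/130 uM); top library doses 57.5 and 19.1 uM final.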
KDM5B inhibitor: KDM5B demethylase inhibition; 220,000 compounds, 2.6% hits; KDM5B demethylase, FDH-coupled NADH fluorescence (FDH is formaldehyde dehydrogenase); Potency, µM (titrated, usually from 57.7 µM), hits mostly inhibitors; AID 1347165; also: nearly all actives have a fitted effect of over 70% in size
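KDM5BΔAP (200 nM final) in 50 mM HEPES pH 7.5, 0.01% Tween-20 was preincubated 10 min at RT with compound over a concentration range. Substrate mix (H3K4me3 12.5 µM, α-KG 25 µM, Fe²⁺, ascorbate, NAD⁺, FDH) was added, and NADH fluorescence change over 30 min gave dose-response curves.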
IP6K1 inh cnf: human IP6K1 inhibition, confirmatory. recombinant IP6K1 kinase, ADP-Glo luminescence, 2 h. 1,200 compounds, 13% hits. Potency, µM (titrated, usually from 49 µM), hits mostly inhibitors. shares compounds with IP6K1 inhibitor. AID 1645852; also: nearly all actives have a fitted effect of over 65% in size
A number is an active result; . = inactive; ? = inconclusive; / = no result given; ! = not active in a repeat; [ ] = remark or other dose. Unless noted, calls follow the shape of the dose curve; as a rule, active = well fitted inhibition curve with a large enough effect; inconclusive = small, poorly fitted or top-dose-only effect; inactive = no such curve, though single readings can be large or run the other way.

SMILES | IP6K1 inhibitor | KDM5B inhibitor | IP6K1 inh cnf
COc1ccc(-c2cc3nc(N)cc(=O)n3[nH]2)cc1 | -48 | ? | ?
CC1(CNCc2ccccc2)COc2ccc(C(=O)NCc3ccncc3)cc2N1 (configuration not stated) | . | ? | /
Cn1ncc2c(Nc3cccc(F)c3)ncnc21 | -28 | ? | ?
COc1ccc(S(=O)(=O)N2CCC(OCCOc3ccccc3)CC2)cc1 | . | / | /
CCc1nc2c(=O)n(CC(=O)NC(C)c3ccccc3)nc(C)c2s1 (configuration not stated) | . | . | /
Cc1cc(=O)[nH]c2nnc(SCC(=O)Nc3ccc(OC(F)(F)F)cc3)n12 | -25 | . | .
O=C(O)c1cc(-c2cncnc2)cc(S(=O)(=O)N2CCCCCC2)c1 | . | . | /
O=C(NC1CCN(C(=O)c2ccc(-c3cccs3)cc2)CC1)c1ccccc1F | . | / | /
CC(C)N(CCC(=O)c1ccc2ccccc2c1)Cc1ccccc1 | . | / | 9.2µM
CN1CCC([C@@H]2CN(C(=O)c3ccc4[nH]ccc4c3)C[C@H]2C(N)=O)CC1 | . | . | /
COCCN[C@@H]1C[C@@H]2c3[nH]c4ccccc4c3C[C@@H](C(=O)OC)N2[C@H](c2ccc(C(F)(F)F)cc2)C1 | . | ? | /
O=C(c1ccc(F)c(F)c1Nc1ccc(I)cc1F)N1CC(O)([C@H]2CCCCN2)C1 | / | / | .
COc1cccc(Oc2c(C(F)(F)F)oc3cc(OC(C)=O)ccc3c2=O)c1 | / | . | /
COc1cccc(-c2cnc3[nH]cc(CC(N)=O)c3c2)c1 | -44 | 35µM | ?
CC(C)C(NC(=O)Cc1ccc2ccccc2c1)C(=O)O (configuration not stated) | / | . | /
CC(C)COC(=O)N1C[C@@H](CO)[C@@H]2Oc3c(F)cccc3[C@@H]21 | . | / | /
COCCN1C(=O)c2[nH]nc(-c3cc(Cl)c(C)cc3O)c2C1c1ccc(O)c(OC)c1 (configuration not stated) | / | . | /
COC(=O)c1c(C)[nH]c(-c2csc(NC3CC3)n2)c1C | / | . | /
O=C(N/N=C/c1ccc([N+](=O)[O-])o1)C(O)c1ccccc1 (configuration not stated) | / | . | /
C=Cc1ccc(Cn2c(C(=O)O)c(CNCCc3ccco3)c3ccc(C)cc32)cc1 | -29 | ? | .
COC(=O)c1cc(NC(=O)CC2C(=O)OCCN2Cc2ccccc2)cc(C(=O)OC)c1 (configuration not stated) | -33 | .[11.5 µM] | .
O=C(NCc1ccco1)c1ccc(-c2ccc(N3CCCCCC3)nc2)cc1 | . | ? | /
Fc1ccc(N2CCN(c3cnc4ccccc4n3)CC2)cc1 | / | . | /
CSc1cccc(CN(C)C(=O)c2ccc(CCC(C)(C)O)cc2)c1 | . | . | /
O=[S+]([O-])(NC1CCCN(c2ccc3nnc(C4CC4)n3n2)C1)c1cccc(C(F)(F)F)c1 (configuration not stated) | . | / | /
SMILES | IP6K1 inhibitor | KDM5B inhibitor | IP6K1 inh cnf
COc1cccc(Cc2nc3ccccc3nc2SCC(=O)N2CCc3ccccc32)c1 | . | . | /
O=C(NC1CCCN(c2ccnc3ccnn23)C1)c1cccc(Br)c1 (configuration not stated) | . | / | /
COc1cc(OC)cc(C(=O)Oc2ccccc2Cl)c1 | / | . | /
COc1cccc(NC(=O)Cc2c[nH]c3ncc(-c4ccccc4C)cc23)c1 | . | ? | /
Cc1cc(NC(=S)NCCc2ccccc2)ccc1I | / | . | /
NC(=O)N/N=C/c1ccc([N+](=O)[O-])o1 | -50! | / | .
Fc1ccc(C2Cn3nnc(-c4nc(-c5ccc6c(c5)OCO6)no4)c3CO2)cc1 (configuration not stated) | -28 | . | .
COCCNC(=O)c1ccc(-c2ccc(N3CCCCCC3)nc2)cc1 | . | ? | /
CCCC(=O)c1cc(O)c(O)cc1O | -96 | / | ?
COc1ccc(CN(C)Cc2ccoc2)cc1OCC(O)CN1CCCCC1 (configuration not stated) | -38 | . | .
O=C(NCC(F)(F)F)C1CCCN(c2nccc(Nc3ccccc3F)n2)C1 (configuration not stated) | . | / | /
COc1cc(/C=C2\C(=O)Nc3ccccc32)ccc1O | / | / | 10µM
Cc1ccc(Nc2ccnc(N3CCC(NC(=O)N(C)C)CC3)n2)cc1 | . | / | /
O=C(CSc1ncnc2sc3c(c12)CCC3)Nc1ncc(C(F)(F)F)cc1Cl | / | . | /
COC(=O)CCCCCCCNS(=O)(=O)c1ccc([N+](=O)[O-])cc1 | / | . | /
CC(C)c1cc(-c2n[nH]c(=O)n2-c2ccc3c(ccn3C)c2)c(O)cc1O | -43 | / | 9.2µM
O=C(Cc1[nH]nc2ccccc12)N[C@H](c1ccc2c(c1)CCO2)C1CC(O)C1 (some centres not stated) | -36 | . | .
O=C(c1cc(F)ccc1F)N1CCC(Cc2noc(C3CC3)n2)C1 (configuration not stated) | . | / | /
Cc1nn(CC(=O)NCc2ccccc2)c(=O)c2nc(C(C)C)sc12 | . | . | /
O=C(c1cnccn1)N1CCC2(CC1)CCC(O)(CN1CCc3ccccc31)CC2 | . | / | /
Cc1ccc(C(=O)N2CCC3(CC2)CC(N(Cc2ccc(F)cc2)C2CC2)CCO3)cn1 (configuration not stated) | -26 | . | .
O=[S+]([O-])(CCC(F)(F)F)N1CCN(Cc2ccccc2-c2cccnc2)CC1 | . | / | /
COc1cc2ncnc(Nc3cccc(Br)c3)c2cc1OC | / | / | ?
O=S(=O)(c1cccc(Cl)c1)n1c(/C=C/c2ccccc2Cl)nc2ccccc21 | -39 | ? | ?
Cc1ccccc1C(=O)N1CCN(C(=O)c2cccc(-c3ccccn3)c2)CC1 | . | / | /
SMILES | IP6K1 inhibitor | KDM5B inhibitor | IP6K1 inh cnf
O=C1CCCN1CC1CCN(C(=O)c2ccc(N3CC[C@H](O)C3)nc2)CC1 | . | ? | /
Cc1ccc(CCN2CCCC23Cc2ccccc2CNC3=O)cc1 (configuration not stated) | . | ? | /
Cc1ccc(CN(Cc2ccco2)C(=O)c2oc3c(C)c(C)ccc3c2C)cc1 | -29 | ? | ?
CCn1c2c(c(=O)n3ncc(C(=O)Nc4cc(Cl)ccc4OC)c13)CN(Cc1ccc(OC)cc1)CC2 | . | ? | /
COc1cc(NC(=O)c2cc3c(N4CCCC4)nc(C)cn3n2)cc(OC)c1OC | . | ? | /
COc1cccc(N2CCN(C(=O)CCC[C@H]3NC[C@@H]4C[C@H]3CN(Cc3ccccc3)C4)CC2)c1 | -26 | 25µM | .
COc1ccc(CNC(=O)c2nc3cccnc3n(Cc3ccc(OC)cc3)c2=O)cc1 | . | / | /
Cc1ccc2nc(C3CCCN(Cc4ccc(-c5cncnc5)cc4)C3)[nH]c(=O)c2c1 (configuration not stated) | . | ? | /
O=C(C1COc2ccccc2O1)N1CCc2nc3cc(-c4ccccc4)[nH]n3c(=O)c2C1 (configuration not stated) | . | ? | /
O=C(NCCc1ccccn1)c1cc(F)cc(F)c1 | / | . | /
CC(=O)Nc1cc(F)ccc1-c1csc(NC(=O)C2CCCC2)n1 | / | . | /
CCc1ccc(NC(=O)N2CCc3c(nc4cc(-c5ccc(OC)cc5)[nH]n4c3=O)C2)cc1 | . | ? | /
Cc1cc(=O)[nH]c2nnc(SCC(=O)NC(C)(C)C)n12 | . | . | /
Cc1cccc(-c2nc(SCc3noc(CCC(=O)Nc4ccc5ccccc5c4)n3)n[nH]2)c1 | / | . | /
CN(C)CCNC(=O)C(=O)Nc1cccc2ncccc12 | / | . | /
CC(=O)Nc1cccc(-c2ncc3c(n2)OCCN(Cc2ccccc2)C3=O)c1 | . | ? | /
NC(=O)Cc1c[nH]c2ncc(-c3cccc(OC(F)(F)F)c3)cc12 | -27 | ? | ?
COc1ccc(-c2cc(C(=O)NCc3c(C)cc(C)[nH]c3=O)c3c(c2)N(C(C)C)CCO3)cc1OC | -27 | 35µM | ?
